The list is not random: actives were taken first. Their share in the collection is about 3.6%.
Epigenetic reg = Quantitative High-Throughput Screen for Regulators of Epigenetic Control | Potency, µM (titrated, usually from 53.9 µM), for inactives: at the top dose GFP activation, hits mostly activators | hit rate 0.2% among 280,000 | murine LDR cells, GFP reporter derepression, 30 h; further: % of control where 0% means no effect; nearly all actives have a fitted effect of over 60% in size
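Derepression of a silenced CMV-GFP reporter in murine LDR cells is scored by enumerating GFP-positive cells with a laser-scanning microplate cytometer after 30 hours of treatment at 37 C.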
IMPase Li inh = qHTS Assay for Identifying the Cell-Membrane Permeable IMPase Inhibitors: Potentiation with Lithium; AID 1457, 2008; hit rate 0.35% among 210,000; CHO-M1 cells, IP1 TR-FRET (IP-One), carbachol + lithium; Potency, µM (series often up to 59.4 µM), for the others: at the top dose activity, negative = IMPase inhibition, actives largely listed as inhibitors;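 further: IP1 builds up when IMPase is blocked and the TR-FRET signal falls; plate controls were basal vehicle for no effect and high inhibitor control for full effect; nearly all actives have a fitted effect of over 50% in size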
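CHO cells stably expressing M1 receptor (2000/well) were cultured 16–30 h, then exposed to compounds with a small lithium addition for 30 min at 37C. IP1 was measured by TR-FRET competition; AC50 from Hill fits.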
Sfp inh = qHTS Assay for Inhibitors of Bacillus subtilis Sfp phosphopantetheinyl transferase (PPTase); Biochemical Sfp PPTase activity, qHTS; Potency, µM, inactives show largest response in the series, negative = inhibition, hits mostly inhibitors; hit rate 3.5% among 310,000; AID 1490, 2009;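 further: the enzyme is Sfp with the accession as filed and its product quenches rhodamine fluorescence; 0% = enzyme reaction without inhibitor and -100% = no enzyme wells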
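Step 1, compound plus 15 nM Sfp-PPTase, 15 min, room temperature. Step 2, add rhodamine-CoA (5 uM) and BHQ-2-YbbR (12.5 uM). Step 3, read 525/598 nm fluorescence at 0 and 30 min.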
JMJD2E inh = qHTS Assay for Inhibitors of Human Jumonji Domain Containing 2E (JMJD2E) | Potency, µM (doses to about 57.1 µM), for the others: top-dose activity change, negative = inhibition, actives largely listed as inhibitors | hit rate 1.6% among 230,000 | Lysine-specific demethylase 4E (Homo sapiens), B2RXH2 | JMJD2E catalytic domain, FDH-coupled NADH fluorescence (FDH is formaldehyde dehydrogenase);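 further: 0% = wells with enzyme and -100% = buffer wells without enzyme; nearly all actives have a fitted effect of over 50% in size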
NPSR antagonist = qHTS Assay for Antagonists of the Neuropeptide S Receptor: cAMP Signal Transduction | CHO-NPSR cells, cAMP TR-FRET, antagonist mode | Potency, µM (series often up to 38.3 µM), without a hit: at the top dose activity change, negative = inhibition, actives largely listed as inhibitors | hit rate 1% among 220,000 | AID 1461, 2008; further: on the % scale 0 is the no-effect control and ±100 the full control effect; nearly all actives have a fitted effect of over 50% in size
GCN5L2 inh = qHTS Assay for Inhibitors of GCN5L2; AID 504327, 2011; Potency, µM (highest dose often 58.9 µM), for inactives: at the top dose activity change, negative = inhibition, usual class: inhibitors; Histone acetyltransferase KAT2A (Homo sapiens), Q92830; GCN5L2 HAT assay, ThioGlo1 CoA-SH fluorescence; hit rate 0.21% among 390,000; further: on the % scale 0 is the no-effect control and ±100 the full control effect
Target sequence (Q92830 whole entry, looked up): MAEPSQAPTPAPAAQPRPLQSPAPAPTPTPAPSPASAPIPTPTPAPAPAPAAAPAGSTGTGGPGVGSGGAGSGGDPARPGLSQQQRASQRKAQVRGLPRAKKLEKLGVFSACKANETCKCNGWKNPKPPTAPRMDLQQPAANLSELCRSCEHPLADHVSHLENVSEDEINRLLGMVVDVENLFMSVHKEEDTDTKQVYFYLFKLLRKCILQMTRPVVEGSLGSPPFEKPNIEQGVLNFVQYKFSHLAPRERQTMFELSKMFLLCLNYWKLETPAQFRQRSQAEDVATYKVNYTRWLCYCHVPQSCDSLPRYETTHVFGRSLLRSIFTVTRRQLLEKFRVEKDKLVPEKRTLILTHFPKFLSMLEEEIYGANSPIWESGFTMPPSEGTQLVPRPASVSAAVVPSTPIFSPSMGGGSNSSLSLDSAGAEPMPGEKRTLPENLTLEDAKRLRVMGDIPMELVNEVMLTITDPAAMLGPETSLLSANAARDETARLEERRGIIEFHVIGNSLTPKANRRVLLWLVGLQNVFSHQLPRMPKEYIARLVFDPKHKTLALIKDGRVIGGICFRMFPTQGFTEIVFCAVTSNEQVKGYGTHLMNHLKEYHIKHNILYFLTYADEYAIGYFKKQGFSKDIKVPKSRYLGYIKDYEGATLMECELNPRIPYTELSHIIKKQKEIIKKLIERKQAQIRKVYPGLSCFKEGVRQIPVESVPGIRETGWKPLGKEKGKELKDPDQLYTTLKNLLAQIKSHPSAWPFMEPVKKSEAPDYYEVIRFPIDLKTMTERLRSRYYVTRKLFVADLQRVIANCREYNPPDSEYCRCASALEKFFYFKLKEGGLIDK
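Preincubate 20nM GCN5L2 with compound 15 min, RT → add 50uM ThioGlo1 + 75uM H3(1-25) + 70uM acetyl-CoA → read fluorescence 0 and 20 min. Primary qHTS; fluorescent artifacts likely.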
An asterisk follows results filed as active; ? = inconclusive; . = no result given; ! = not active in a repeat; [ ] = remark or other dose. Unless noted, the call rests on the fitted dose curve; in most records, active means well fitted curve in the direction sought with a large enough effect; inconclusive means small, poorly fitted or top-dose-only effect, or another doubt; inactive means no such curve, though single readings can be large; an effect the other way counts as inactive or inconclusive. Potency means the concentration at half of the fitted maximal effect.

SMILES | Epigenetic reg | IMPase Li inh | Sfp inh | JMJD2E inh | NPSR antagonist | GCN5L2 inh
CCNC(=S)/N=C(/Nc1ccc(OC)cc1)Nc1nc(C)cc(C)n1 | ? | . | 3.2µM* | -1% | -11% | 2%
[N-]=[N+]=N[C@@H]1[C@H](O)[C@H](CO)O[C@@H]1n1cnc2c(N)ncnc21 | . | -4% | . | . | . | .
CCC1CCCCN1S(=O)(=O)c1ccc(NC(=O)c2nc(S(C)(=O)=O)ncc2Cl)cc1 (stereo unspecified) | . | . | 25µM* | . | . | -4%
CCCCCn1c(Sc2ncccn2)nc2c1c(=O)[nH]c(=O)n2C | -1% | 10% | 20% | 3% | -1%[46.1 µM] | -6%
CCNc1nc(NCC)nc(N/N=C/c2ccc(O)c(O)c2)n1 | -1% | 7% | 50µM* | 18µM* | -13% | -3%
CC(C)NC(=O)c1nn2c(C(F)(F)F)cc(-c3ccco3)nc2c1Cl | 0% | -1% | 13% | ? | -10% | -3%
Cc1cc(C)n(-c2nc(Nc3ccccc3C(F)(F)F)nc(-n3nc(C)cc3C)n2)n1 | -1% | 29% | ? | 5% | 0.32µM* | 0%
CC(CNc1ccccc1O)C(=O)O (stereo unspecified) | 1% | 10% | 50µM* | ? | 2% | -3%
CC(CNC(=O)c1sc2ncccc2c1-n1cccc1)c1ccccc1 (stereo unspecified) | -1% | . | . | . | . | -14%
S=C(NC1CCCC1)N1CCOCC1 | 0% | 2% | 7% | -2% | 9% | -2%
N#C/C(=C1/SCC(c2ccccc2Cl)S1)n1ccnc1 (stereo unspecified) | . | . | 6% | . | . | -17%
Cc1c(Cc2ccccc2)c(=O)oc2c(O)c(O)ccc12 | 8% | 2% | -22% | 3.2µM* | -11% | -10%
O=C(O)[C@H](CC(=O)N1C[C@H]2CCCC[C@H]2C1)Cc1ccccc1 | . | . | 13% | . | . | -6%
COc1ccc(C2NC3=C(CCCC3)C(C#N)(C#N)C2(C#N)C#N)cc1 (stereo unspecified) | 0% | 20%[38.3 µM] | 56µM* | ? | -18%[46.1 µM] | -11%
Cc1ccc(CNc2nc(-c3cccnc3)nc3ccccc23)cc1 | . | . | 89µM* | . | . | -7%
N#Cc1c(-c2cccs2)cc(-c2cccs2)[nH]c1=O | -1% | . | -30% | ? | -49% | -3%
CCN(CC)C(=O)c1[nH]cnc1C(=O)Nc1cccc(Cl)c1 | . | . | . | . | . | -7%
C=C(C)C(O)/C=C/c1ccc(Br)cc1 (stereo unspecified) | -1% | -1% | 22% | 13% | . | .
O=C(Nc1ccc(Cl)c(Cl)c1)Nc1ccc(N2CCCC2)c(S(=O)(=O)Nc2ccccc2Cl)c1 | 7% | 0% | 21% | ? | -58% | -7%
O=C(/C=C\c1ccccc1)NCC(=O)N/N=C/c1ccc(O)cc1O | . | . | 20% | . | . | -8%
CNc1ccc(Br)cc(C(=O)/C=C/c2ccc3c(c2)OCO3)c1=O | 0% | 12%[38.3 µM] | 18µM* | ? | ? | 0%
CN(C1=C(NC(=O)c2ccc(Cl)cc2)C(=O)c2ccccc2C1=O)c1ccccc1 | 0% | . | -4% | 3% | -22%[46.1 µM] | -5%
COCCSc1ccccc1C(=O)Nc1cc(C)on1 | -4% | 29%[38.3 µM] | 32µM* | ? | -7%[46.1 µM] | ?
CCCN(Cc1cc2cc(C)ccc2[nH]c1=O)C(=O)c1cccc(Cl)c1 | 0% | . | . | . | . | -7%
COc1ccc(-c2nc3cnc(N4CCOCC4)nc3n(Cc3cccs3)c2=O)cc1 | . | 2µM* | 9% | . | . | -1%
SMILES | Epigenetic reg | IMPase Li inh | Sfp inh | JMJD2E inh | NPSR antagonist | GCN5L2 inh
N/C(=N\OC(=O)COc1ccc2ccccc2c1)c1ccncc1 | -1% | 22% | -24% | -5% | -8% | -8%
O=c1c2c3c(sc2[nH]c(=S)n1Cc1ccco1)CCC3 | -2% | . | 50µM* | 0% | ? | ?
CCCN1CCc2c(sc(NC(=S)NC(=O)c3ccccc3)c2C#N)C1 | ? | 15% | 50µM* | ? | -35% | -18%
CSc1nc(-c2ccccc2)c(C#N)c(=O)[nH]1 | -1% | . | 23% | -6% | -48% | -6%
CN(C)CCNc1ncnc2c1sc1nc(-c3ccccc3)c3c(c12)CCCC3 | -1% | . | 35µM* | ? | -58% | -7%
CCCCCn1c(-c2ccco2)nc2nc3ccccc3nc21 | -3% | 11% | ? | ? | -28%[46.1 µM] | -24%
COc1ccc2o/c(=N/NC(=O)c3cccs3)c(C(N)=O)cc2c1 | 18µM* | 18% | 13% | 0% | -31% | -20%
NCCCCCCNc1nc2c(N)ncnc2n1[C@@H]1O[C@@H]2COP(=O)(O)O[C@H]2[C@H]1O | . | . | 11% | . | . | 17%
COc1ccc(-c2csc(Nc3cccnc3)n2)cc1 | 0% | -12%[38.3 µM] | 79µM* | -2% | ? | .
COC(=O)c1cc(OC)c(OC)cc1NC(=S)Nc1cccc(C(C)=O)c1 | -1% | . | -16% | ? | -15%[46.1 µM] | -16%
COC(=O)C1(C(=O)OC)CC2=CC(CC2=O)Cc2ccccc2[C@@H]1C[N+](=O)[O-] (stereo partly specified) | -1% | 1% | 12% | -4% | . | .
COc1ccc(/C=c2\sc3nc(-c4ccccc4)c(-c4ccccc4)n3c2=O)cc1OC | 0% | -11%[38.3 µM] | 18µM* | ? | -8%[46.1 µM] | -11%
CC(=O)Nc1ccc(S(=O)(=O)N2CCc3nc(COc4ccccc4)c4c(c3C2)CO[C@@H](C)C4)cc1 | . | 7% | 23% | 3%[11.4 µM] | . | .
CNc1ncnc2c1ncn2[C@H]1C[C@H](OP(=O)(O)O)[C@H](COP(=O)(O)O)O1 | -3% | 17% | 28µM* | 3% | . | -15%
Cc1c(O)ccc(/C=N/Nc2nc(-c3cccnc3)nc3ccccc23)c1O | ? | . | ? | ? | ? | 0%
CCOC(=O)CSc1nnc(NCC(=O)OC)c(=O)[nH]1 | 12% | 30%[38.3 µM] | 56µM* | 2% | 4%[46.1 µM] | 9%
c1ccc([C@H](CCN2CCCC2)c2ccccn2)cc1 | . | 0% | . | . | . | .
Cc1nnc(SCC2=C(C(=O)O)N3C(=O)C(NC(=O)Cn4nc(C(F)F)c(Cl)c4C)C3SC2)s1 (stereo unspecified) | -3% | -4% | -12% | -20% | 19% | -7%

Screens from PubChem.
